In assay [1] the test system is Plasmodium falciparum Sir2 (PF13_0152, Sir2A). Put plainly: Plasmodium falciparum Sir2A binding compounds – biochemical, small-molecule microarray, 635 nm fluorescence, primary screen (AID 1098).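 Note: score merges spot fluorescence intensity with its signal-to-noise ratio.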 Particulars: fluorescence 635 nm, higher = more signal.
Assay [2] can be described thus: probe aDKK1 binding to arrayed compounds – biochemical, biotinylated probe, 635/667 nm fluorescence, primary screen (AID 1099).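 Note: score merges 667nm spot fluorescence with signal to noise across triplicate slides.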 To be noted: small-molecule microarray, higher = more signal.
Assay [3] in a line: probe aCHRDL2 binding to arrayed compounds – biochemical, biotinylated probe, 635/667 nm fluorescence, primary screen (AID 1100). To be noted: small-molecule microarray, higher = more signal.
Assay [4] in a line: change in splice reporter luminescence, either direction, cell-based, HEK293, spliceosome inhibition project, primary screen (AID 1101).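 Note: HEK293 cells carrying a splicing-competent luciferase reporter gene; test concentration not given here.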 Particulars: HEK293 splicing luciferase reporter, 24 h, higher = more signal, called active from +8 up or from −8 down. For orientation: Reporter assays use an easily measured gene product as a stand-in for the process of interest.
Assay [5] addresses Fibroblast growth factor 10 (Homo sapiens) (UniProt O15520). The assay can be described thus: compounds binding fibroblast growth factor 10 – biochemical, small-molecule microarray, 635 nm fluorescence, primary screen (AID 1102). To be noted: FGF10 binding, fluorescence 635 nm, higher = more signal.
Assay [6] deals with glycogen synthase kinase-3 (GSK3A per assay name; protocol says GSK3B). Put plainly: compounds binding glycogen synthase kinase-3 – biochemical, small-molecule microarray, 635 nm fluorescence, GSK3A, primary screen (AID 1103). Note: the record names both GSK3A and GSK3B. Particulars: fluorescence 635 nm, higher = more signal.
The target of assay [7] is Epidermal growth factor receptor (Homo sapiens) (UniProt P00533). The assay can be described thus: compounds binding epidermal growth factor receptor – biochemical, small-molecule microarray, 635 nm fluorescence, primary screen (AID 1104).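 Note: score merges 667 nm emission intensity with spot signal to noise over triplicate slides.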 To be noted: EGFR binding, higher = more signal.
Chain of Epidermal growth factor receptor (Homo sapiens) (P00533 whole entry, looked up): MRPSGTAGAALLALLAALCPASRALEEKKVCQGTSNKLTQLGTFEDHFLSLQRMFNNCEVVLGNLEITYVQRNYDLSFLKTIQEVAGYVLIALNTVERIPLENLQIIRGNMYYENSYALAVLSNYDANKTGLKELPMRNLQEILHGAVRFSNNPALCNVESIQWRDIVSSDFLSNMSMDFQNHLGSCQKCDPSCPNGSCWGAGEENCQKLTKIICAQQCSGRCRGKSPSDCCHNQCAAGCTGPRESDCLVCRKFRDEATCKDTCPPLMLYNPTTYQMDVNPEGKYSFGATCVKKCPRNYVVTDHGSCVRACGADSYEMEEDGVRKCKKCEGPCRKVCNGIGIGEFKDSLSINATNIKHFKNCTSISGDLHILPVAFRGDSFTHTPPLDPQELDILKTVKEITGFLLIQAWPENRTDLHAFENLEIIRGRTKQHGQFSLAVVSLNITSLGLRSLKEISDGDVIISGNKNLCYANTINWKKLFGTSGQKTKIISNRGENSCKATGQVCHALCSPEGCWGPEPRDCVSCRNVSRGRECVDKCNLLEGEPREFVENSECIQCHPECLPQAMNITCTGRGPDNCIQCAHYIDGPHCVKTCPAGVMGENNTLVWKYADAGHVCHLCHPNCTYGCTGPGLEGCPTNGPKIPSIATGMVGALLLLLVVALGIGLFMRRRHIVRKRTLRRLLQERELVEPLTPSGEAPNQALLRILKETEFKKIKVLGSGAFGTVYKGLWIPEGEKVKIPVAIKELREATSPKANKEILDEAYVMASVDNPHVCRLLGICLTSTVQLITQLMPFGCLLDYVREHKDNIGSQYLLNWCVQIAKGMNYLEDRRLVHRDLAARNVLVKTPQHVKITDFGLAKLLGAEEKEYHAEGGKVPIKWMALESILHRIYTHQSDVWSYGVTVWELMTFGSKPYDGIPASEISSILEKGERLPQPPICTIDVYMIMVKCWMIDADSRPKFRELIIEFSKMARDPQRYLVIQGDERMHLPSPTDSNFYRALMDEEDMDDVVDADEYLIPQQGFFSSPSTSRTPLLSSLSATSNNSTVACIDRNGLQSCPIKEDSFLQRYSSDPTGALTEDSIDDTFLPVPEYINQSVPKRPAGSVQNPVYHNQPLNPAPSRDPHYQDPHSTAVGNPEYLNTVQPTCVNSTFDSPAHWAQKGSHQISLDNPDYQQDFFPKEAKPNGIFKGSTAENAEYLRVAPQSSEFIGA
The target in assay [8] is Follistatin-related protein 3 (Homo sapiens) (UniProt O95633). The assay can be described thus: compounds binding follistatin-related protein 3 – biochemical, small-molecule microarray, 635 nm fluorescence, primary screen (AID 1105).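 Note: score merges emission near 667 nm and signal to noise per printed spot across three slides.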 Particulars: FSTL3 binding, higher = more signal.
Chain of Follistatin-related protein 3 (Homo sapiens) (O95633 whole entry, looked up): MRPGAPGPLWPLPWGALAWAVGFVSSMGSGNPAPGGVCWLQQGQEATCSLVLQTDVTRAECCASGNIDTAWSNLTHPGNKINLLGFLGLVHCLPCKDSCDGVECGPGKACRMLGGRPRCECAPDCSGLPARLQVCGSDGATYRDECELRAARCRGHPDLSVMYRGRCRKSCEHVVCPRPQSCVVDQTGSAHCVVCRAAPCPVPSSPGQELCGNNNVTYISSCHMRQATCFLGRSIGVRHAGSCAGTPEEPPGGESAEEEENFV
Assay [9] concerns the target Dickkopf-related protein 1 (Homo sapiens) (UniProt O94907). Put plainly: small molecules binding DKK1 protein – biochemical, small-molecule microarray, 635 nm fluorescence scan, primary screen (AID 1106).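 Note: score merges emission near 667 nm with signal to noise over three replicate slides.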 To be noted: higher = more signal.
The subject of assay [10] is Inhibin beta A chain (activin A). The assay can be described thus: small molecules binding activin A – biochemical, small-molecule microarray, 635 nm fluorescence scan, primary screen (AID 1107).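 Note: mouse activin A protein probed at 4.33 µg/mL on printed slides; score merges bound-protein fluorescence near 667 nm with spot signal-to-noise.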 To be noted: INHBA, higher = more signal.
Assay [11] concerns Human papillomavirus type 1a protein E7 (residues 44-93). Put plainly: small molecules binding HPV E7 44-93 – biochemical, small-molecule microarray, residues 44-93, 635 nm fluorescence, primary screen (AID 1108).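 Note: E7 fragment applied at 1 µg/mL in TBST for 1 h at 4 C; score combines spot fluorescence with its signal to noise ratio.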 Particulars: fluorescence 635 nm, higher = more signal.
The nature of assay [12]: hepatitis C replication reporter changes, two-sided – Huh7 cells, luciferase reporter, HCV replication inhibitor project, primary screen (AID 1109).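 Note: huh7 hepatoma cells harbouring a luciferase neomycin HCV replicon reporter; luciferase luminescence as measure of HCV replicon replication; test concentration not given here.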 Particulars: Huh7 HCV replicon luciferase reporter, 48 h; higher = more signal.
In assay [13] the target is Left-right determination factor 2 (Homo sapiens) (UniProt O00292). Put plainly: small molecules binding LEFTY2 protein – biochemical, small-molecule microarray, 635 nm fluorescence scan, primary screen (AID 1110). To be noted: higher = more signal.
Chain of Left-right determination factor 2 (Homo sapiens) (O00292 whole entry, looked up): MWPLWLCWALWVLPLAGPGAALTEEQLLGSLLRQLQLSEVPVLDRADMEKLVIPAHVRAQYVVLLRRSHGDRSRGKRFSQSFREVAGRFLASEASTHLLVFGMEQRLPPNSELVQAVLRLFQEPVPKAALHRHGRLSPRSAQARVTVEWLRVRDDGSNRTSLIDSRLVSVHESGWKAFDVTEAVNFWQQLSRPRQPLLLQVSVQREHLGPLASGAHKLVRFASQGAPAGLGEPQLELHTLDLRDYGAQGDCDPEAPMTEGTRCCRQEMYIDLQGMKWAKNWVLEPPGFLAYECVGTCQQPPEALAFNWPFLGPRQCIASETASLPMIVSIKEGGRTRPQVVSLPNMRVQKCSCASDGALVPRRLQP
Assay [14] deals with Calmodulin-1 (Homo sapiens) (UniProt P0DP23). The assay can be described thus: small molecules binding calmodulin-1 with EGTA – biochemical, small-molecule microarray, Cy5-labelled CALM1, profiling panel (AID 1111).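 Note: labelled calmodulin applied in Tris saline Tween buffer holding calcium plus EGTA and DTT.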 Particulars: Cy5-CALM1 binding fluorescence, higher = more signal.
Assay [15] shares this target. Put plainly: small molecules binding Ca-loaded calmodulin-1 – biochemical, small-molecule microarray, Cy5-labelled CALM1, plus calcium, artefact control for SMM control-protein annotation, profiling panel (AID 1112).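 Note: score merges spot fluorescence with signal to noise from triplicate slides.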 Particulars: Cy5-CALM1 binding fluorescence, higher = more signal.
The nature of assay [16]: probe aWnt5a binding to arrayed compounds – biochemical, biotinylated probe, 635/667 nm fluorescence, primary screen (AID 1113).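 Note: score merges 667 nm fluorescence intensity with signal-to-noise per printed feature.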 To be noted: small-molecule microarray, higher = more signal.
Assay [17] can be described thus: probe aShh binding to arrayed compounds – biochemical, biotinylated probe, 635/667 nm fluorescence, primary screen (AID 1114).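 Note: probe is biotin-labelled aShh protein from a stem cell growth factor screen; measures binding of labelled protein to compounds printed on the slide; score merges feature fluorescence at 667 nm with signal-to-noise.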 Particulars: small-molecule microarray, higher = more signal.
Assay [18] in a line: probe aNog binding to arrayed compounds – biochemical, biotinylated probe, 635/667 nm fluorescence, primary screen (AID 1115).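 Note: probe is biotinylated aNog protein used at 0.15 µg/mL for 1 h at 4 C; z-score combines 667 nm fluorescence of each spot with its signal to noise.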 Particulars: small-molecule microarray, higher = more signal.
The target of assay [19] is Torsin-1A-interacting protein 1 (Homo sapiens) (UniProt Q5JTV8). Put plainly: compound microarray binding of lysate hLAP1 – cell lysate, small-molecule microarray, COS7 lysate, 635/667 nm fluorescence, primary screen (AID 1116). Particulars: 635 nm fluorescence, higher = more signal.
Chain of Torsin-1A-interacting protein 1 (Homo sapiens) (Q5JTV8 whole entry, looked up): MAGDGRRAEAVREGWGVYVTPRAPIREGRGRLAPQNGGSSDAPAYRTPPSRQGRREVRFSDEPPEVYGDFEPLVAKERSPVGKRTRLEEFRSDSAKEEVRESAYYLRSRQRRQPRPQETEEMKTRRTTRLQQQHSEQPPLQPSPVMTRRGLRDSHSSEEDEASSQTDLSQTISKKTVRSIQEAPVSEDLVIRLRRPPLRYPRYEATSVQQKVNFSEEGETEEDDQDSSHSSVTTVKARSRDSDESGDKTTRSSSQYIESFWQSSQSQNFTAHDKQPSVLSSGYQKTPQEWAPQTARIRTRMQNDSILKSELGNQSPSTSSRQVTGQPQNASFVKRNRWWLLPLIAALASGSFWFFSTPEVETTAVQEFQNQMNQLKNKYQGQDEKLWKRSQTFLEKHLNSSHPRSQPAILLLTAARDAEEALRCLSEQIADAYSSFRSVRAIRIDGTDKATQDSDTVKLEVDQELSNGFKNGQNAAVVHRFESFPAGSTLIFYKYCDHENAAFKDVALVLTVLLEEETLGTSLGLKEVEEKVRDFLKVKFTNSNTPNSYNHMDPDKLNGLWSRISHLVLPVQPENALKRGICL
In assay [20] the target is Alpha-bungarotoxin (Bungarus multicinctus) (UniProt P60615). The assay can be described thus: compounds binding labelled alpha-BTX control protein – biochemical, small-molecule microarray, Alexa647 label, 635/667 nm fluorescence, artefact control for SMM control protein annotation, profiling panel (AID 1117). To be noted: alpha-BTX-A647 binding fluorescence, higher = more signal.
Chain of Alpha-bungarotoxin (Bungarus multicinctus) (P60615 whole entry, looked up): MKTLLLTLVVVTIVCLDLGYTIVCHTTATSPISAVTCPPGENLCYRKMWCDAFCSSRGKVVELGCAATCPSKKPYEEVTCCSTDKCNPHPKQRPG

Each structure is given as a SMILES string. Active and inactive are the calls of the source.

Here are results for 5 compounds from PubChem BioAssay.

Chain of Dickkopf-related protein 1 (Homo sapiens) (O94907 whole entry, looked up): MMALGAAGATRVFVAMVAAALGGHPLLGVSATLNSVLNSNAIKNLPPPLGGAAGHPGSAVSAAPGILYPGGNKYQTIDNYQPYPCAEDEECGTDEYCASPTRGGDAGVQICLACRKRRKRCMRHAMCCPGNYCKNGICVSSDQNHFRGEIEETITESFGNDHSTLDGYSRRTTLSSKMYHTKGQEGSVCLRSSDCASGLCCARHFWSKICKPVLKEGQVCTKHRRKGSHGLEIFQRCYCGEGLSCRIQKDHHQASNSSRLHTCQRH
Chain of Fibroblast growth factor 10 (Homo sapiens) (O15520 whole entry, looked up): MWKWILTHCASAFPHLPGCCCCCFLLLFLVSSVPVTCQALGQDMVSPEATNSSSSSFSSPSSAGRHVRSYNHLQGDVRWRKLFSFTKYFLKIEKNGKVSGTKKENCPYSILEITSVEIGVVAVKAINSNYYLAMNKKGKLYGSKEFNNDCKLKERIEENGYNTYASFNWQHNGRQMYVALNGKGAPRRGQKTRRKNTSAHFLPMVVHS

As for `C[C@@H](c1ccccc1)N1C(=O)[C@H]2[C@H]3[C@H](O)C=CC(=O)[C@@H]3CC[C@H]2C1=O`, the composite z-score in assay [1] was -0.0301; in assay [2], -0.293; in assay [3], -0.674; in [5] it was 0.373; in [6], 0.606; in [7], 0.54. In addition, the composite z-score in assay [8] was 0.699; in assay [9], 0.557; in [10], 0.25; in assay [11] it was -0.116; in assay [13] it was 0.657; in [14] it was 0.0321. Besides, the composite z-score is -0.442 in assay [15]; -0.192 in assay [16]; -0.34 in [17]; -0.374 in assay [18]; 0.203 in assay [19]; 0.0013 in [20]. Also, the z-score is 0.432 (inactive) in assay [4] and -1.73 in assay [12].

With `CCc1cc2c(nc1CC)CCN(CCC(C)=NOC(C)CN1CCCc3nc(C)c(C)cc31)C2` (stereo not given), the composite z-score in assay [1] was 1.05; in [2], 0.612; in assay [3] it was -0.242; in assay [5], 1.04; in [6], 1.06; in assay [7], 1.16. Also, the composite z-score in assay [8] was found to be 1.32; in assay [9], 1.03; in [10], 1.59; in assay [11] it was 1.13; in assay [13], 0.482; in assay [14], 0.276. Besides, the composite z-score is -0.544 in assay [15]; 0.245 in assay [16]; 1.38 in assay [17]; 0.774 in [18]; 0.849 in assay [19]; 1.21 in assay [20]. For the same compound, the z-score in assay [4] is 0.211 (inactive); in assay [12], -2.1.

For `O=C(CS)NCCCCCNC(=O)[C@H]1C[C@H]2C(=O)N3CCC[C@H]3C(=O)N2[C@H]1c1cccc(OCCO)c1`, the composite z-score came to 1.17 in assay [1]; 0.0187 in [2]; 0.367 in assay [3]; 1.35 in assay [5]; 1.32 in assay [6]; 0.194 in assay [7]. Moreover, the composite z-score in assay [8] was 1.41; in [9], 1.57; in assay [10] it was 1.3; in assay [11], 0.435; in assay [13], 0.691; in [14], -0.8. Further, the composite z-score in assay [15] was -1; in [16] it was 0.128; in assay [17], -0.138; in assay [18], -0.347; in assay [19], 1.22; in assay [20], 1.55. In addition, the z-score was 0.378 (inactive) in assay [4] and 0.235 in assay [12].

In the case of `CCCNC(=O)[C@@H]1c2ccccc2C(=O)N(Cc2ccccc2Cl)[C@H]1c1ccc(CO)cc1`, the composite z-score in assay [1] turned out to be 1.67; in [2] it was 0.989; in assay [3] it was 0.846; in assay [5], 0.619; in [6] it was 1.28; in [7], 0.192. In addition, the composite z-score stood at 1.34 in [8]; 0.649 in assay [9]; 0.341 in assay [10]; 1.22 in [11]; 0.531 in assay [13]; 0.936 in [14]. The composite z-score in assay [15] was 0.375; in assay [16], -0.0203; in assay [17] it was -0.0769; in assay [18] it was 0.546; in assay [19], 0.598; in assay [20] it was 0.726. Also, the values for the z-score in assay [4] and in [12] were -0.493 (inactive) and -0.656, respectively.

As to `CCN1C(=O)[C@H]2[C@H]3[C@H](O)[C@H](O)CC(=NOCC=C(C)CCC=C(C)C)[C@H]3CC[C@H]2C1=O`, the composite z-score in assay [1] was 0.908; in [2], -0.338; in [3], -1.31; in assay [5], 1.13; in assay [6] it was 1.17; in assay [7] it was 1.18. The composite z-score in [8] was 1.43; in assay [9], 1.74; in [10], 1.1; in [11], 0.614; in assay [13], 1.01; in [14] it was -1.01. Further, the composite z-score in assay [15] was -2.13; in assay [16], -0.0704; in assay [17] it was -0.0626; in [18], 0.161; in [19], 0.507; in [20] it was -0.476. Moreover, the z-score in assay [4] was 0.886 (inactive); in assay [12], -0.504.
